# Tests used:
# [1] = molecular target: Vascular endothelial growth factor receptor 3 (Homo sapiens) (UniProt P35916); conditions: at 10 µM
# [2] = molecular target: Macrophage colony-stimulating factor 1 receptor (Homo sapiens) (UniProt P07333); conditions: at 1 µM
# [3] = molecular target: Macrophage colony-stimulating factor 1 receptor (Homo sapiens) (UniProt P07333); conditions: at 10 µM
# [4] = molecular target: Tyrosine-protein kinase Fyn (Homo sapiens) (UniProt P06241); conditions: at 1 µM
# [5] = molecular target: Tyrosine-protein kinase Fyn (Homo sapiens) (UniProt P06241); conditions: at 10 µM
# [6] = molecular target: T1, Mitogen-activated protein kinase kinase kinase kinase 2 (Homo sapiens) (UniProt Q12851); conditions: at 1 µM
# T1 sequence (whole entry): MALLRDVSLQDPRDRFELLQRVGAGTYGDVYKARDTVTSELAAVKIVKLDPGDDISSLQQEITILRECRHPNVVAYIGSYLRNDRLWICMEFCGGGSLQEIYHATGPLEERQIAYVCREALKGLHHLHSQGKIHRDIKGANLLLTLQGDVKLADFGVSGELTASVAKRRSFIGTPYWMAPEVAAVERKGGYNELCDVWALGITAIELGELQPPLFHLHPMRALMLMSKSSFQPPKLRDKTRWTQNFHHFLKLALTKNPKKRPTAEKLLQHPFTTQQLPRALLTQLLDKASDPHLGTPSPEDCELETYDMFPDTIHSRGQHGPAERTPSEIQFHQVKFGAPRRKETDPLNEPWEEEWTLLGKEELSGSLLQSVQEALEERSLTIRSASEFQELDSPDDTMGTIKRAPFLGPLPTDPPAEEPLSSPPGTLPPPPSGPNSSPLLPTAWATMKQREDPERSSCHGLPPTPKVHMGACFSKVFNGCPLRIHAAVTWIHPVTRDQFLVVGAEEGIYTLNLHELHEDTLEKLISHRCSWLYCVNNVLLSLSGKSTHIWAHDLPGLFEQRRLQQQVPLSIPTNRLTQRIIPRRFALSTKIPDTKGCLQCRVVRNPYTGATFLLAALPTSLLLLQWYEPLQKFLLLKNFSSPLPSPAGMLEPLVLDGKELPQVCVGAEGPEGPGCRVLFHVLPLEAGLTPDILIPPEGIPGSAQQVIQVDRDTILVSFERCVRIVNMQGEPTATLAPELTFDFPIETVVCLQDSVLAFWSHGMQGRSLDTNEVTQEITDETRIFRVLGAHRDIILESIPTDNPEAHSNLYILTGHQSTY
# [7] = molecular target: T1, Mitogen-activated protein kinase kinase kinase kinase 2 (Homo sapiens); conditions: at 10 µM
# [8] = molecular target: Glycogen synthase kinase-3 alpha (Homo sapiens) (UniProt P49840); conditions: at 1 µM
# [9] = molecular target: Glycogen synthase kinase-3 alpha (Homo sapiens) (UniProt P49840); conditions: at 10 µM
# [10] = molecular target: Glycogen synthase kinase-3 beta (Homo sapiens) (UniProt P49841); conditions: at 1 µM
# [11] = molecular target: Glycogen synthase kinase-3 beta (Homo sapiens) (UniProt P49841); conditions: at 10 µM
# [12] = molecular target: Homeodomain-interacting protein kinase 2 (Homo sapiens) (UniProt Q9H2X6); conditions: at 1 µM
# [13] = molecular target: G protein-coupled receptor kinase 5 (Homo sapiens) (UniProt P34947); conditions: at 1 µM
# [14] = molecular target: G protein-coupled receptor kinase 5 (Homo sapiens) (UniProt P34947); conditions: at 10 µM
# [15] = molecular target: G protein-coupled receptor kinase 6 (Homo sapiens) (UniProt P43250); conditions: at 1 µM
# [16] = molecular target: G protein-coupled receptor kinase 6 (Homo sapiens) (UniProt P43250); conditions: at 10 µM
# [17] = molecular target: T2, Rhodopsin kinase GRK7 (Homo sapiens) (UniProt Q8WTQ7); conditions: at 1 µM
# T2 sequence (whole entry): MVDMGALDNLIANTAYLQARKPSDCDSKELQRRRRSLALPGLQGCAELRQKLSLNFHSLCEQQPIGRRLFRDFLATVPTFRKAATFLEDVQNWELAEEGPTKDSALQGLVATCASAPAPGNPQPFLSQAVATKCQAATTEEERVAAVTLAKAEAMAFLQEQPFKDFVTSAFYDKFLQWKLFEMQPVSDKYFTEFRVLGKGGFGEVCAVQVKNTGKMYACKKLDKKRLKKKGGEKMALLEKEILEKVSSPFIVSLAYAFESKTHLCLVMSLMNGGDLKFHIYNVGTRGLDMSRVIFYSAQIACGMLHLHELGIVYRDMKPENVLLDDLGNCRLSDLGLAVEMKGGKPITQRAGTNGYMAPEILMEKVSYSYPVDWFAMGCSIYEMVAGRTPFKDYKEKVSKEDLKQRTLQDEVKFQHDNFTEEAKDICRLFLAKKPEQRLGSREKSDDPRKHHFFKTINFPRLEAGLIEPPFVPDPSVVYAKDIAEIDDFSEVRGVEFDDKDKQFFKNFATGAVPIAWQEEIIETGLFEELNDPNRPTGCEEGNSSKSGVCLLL
# [18] = molecular target: T2, Rhodopsin kinase GRK7 (Homo sapiens); conditions: at 10 µM
# [19] = molecular target: Homeodomain-interacting protein kinase 1 (Homo sapiens) (UniProt Q86Z02); conditions: at 10 µM
# [20] = molecular target: Homeodomain-interacting protein kinase 1 (Homo sapiens) (UniProt Q86Z02); conditions: at 1 µM
# Chain of G protein-coupled receptor kinase 5 (Homo sapiens) (P34947 whole entry, looked up): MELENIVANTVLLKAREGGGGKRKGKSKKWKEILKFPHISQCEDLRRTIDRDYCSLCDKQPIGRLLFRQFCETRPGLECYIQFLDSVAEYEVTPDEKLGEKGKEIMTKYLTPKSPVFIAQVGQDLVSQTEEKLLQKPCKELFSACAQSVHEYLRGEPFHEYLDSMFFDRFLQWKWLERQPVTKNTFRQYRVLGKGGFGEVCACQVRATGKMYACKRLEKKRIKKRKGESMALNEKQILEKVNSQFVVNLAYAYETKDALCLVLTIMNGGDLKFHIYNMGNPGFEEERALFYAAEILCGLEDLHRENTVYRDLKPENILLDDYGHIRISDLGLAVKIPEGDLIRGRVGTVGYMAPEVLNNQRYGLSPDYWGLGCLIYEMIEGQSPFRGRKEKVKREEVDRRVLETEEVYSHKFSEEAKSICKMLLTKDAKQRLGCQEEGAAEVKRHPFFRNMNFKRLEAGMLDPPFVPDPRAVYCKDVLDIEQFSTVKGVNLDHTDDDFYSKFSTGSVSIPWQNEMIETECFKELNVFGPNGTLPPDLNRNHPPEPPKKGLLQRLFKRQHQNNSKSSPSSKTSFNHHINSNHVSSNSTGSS
# Chain of Homeodomain-interacting protein kinase 2 (Homo sapiens) (Q9H2X6 whole entry, looked up): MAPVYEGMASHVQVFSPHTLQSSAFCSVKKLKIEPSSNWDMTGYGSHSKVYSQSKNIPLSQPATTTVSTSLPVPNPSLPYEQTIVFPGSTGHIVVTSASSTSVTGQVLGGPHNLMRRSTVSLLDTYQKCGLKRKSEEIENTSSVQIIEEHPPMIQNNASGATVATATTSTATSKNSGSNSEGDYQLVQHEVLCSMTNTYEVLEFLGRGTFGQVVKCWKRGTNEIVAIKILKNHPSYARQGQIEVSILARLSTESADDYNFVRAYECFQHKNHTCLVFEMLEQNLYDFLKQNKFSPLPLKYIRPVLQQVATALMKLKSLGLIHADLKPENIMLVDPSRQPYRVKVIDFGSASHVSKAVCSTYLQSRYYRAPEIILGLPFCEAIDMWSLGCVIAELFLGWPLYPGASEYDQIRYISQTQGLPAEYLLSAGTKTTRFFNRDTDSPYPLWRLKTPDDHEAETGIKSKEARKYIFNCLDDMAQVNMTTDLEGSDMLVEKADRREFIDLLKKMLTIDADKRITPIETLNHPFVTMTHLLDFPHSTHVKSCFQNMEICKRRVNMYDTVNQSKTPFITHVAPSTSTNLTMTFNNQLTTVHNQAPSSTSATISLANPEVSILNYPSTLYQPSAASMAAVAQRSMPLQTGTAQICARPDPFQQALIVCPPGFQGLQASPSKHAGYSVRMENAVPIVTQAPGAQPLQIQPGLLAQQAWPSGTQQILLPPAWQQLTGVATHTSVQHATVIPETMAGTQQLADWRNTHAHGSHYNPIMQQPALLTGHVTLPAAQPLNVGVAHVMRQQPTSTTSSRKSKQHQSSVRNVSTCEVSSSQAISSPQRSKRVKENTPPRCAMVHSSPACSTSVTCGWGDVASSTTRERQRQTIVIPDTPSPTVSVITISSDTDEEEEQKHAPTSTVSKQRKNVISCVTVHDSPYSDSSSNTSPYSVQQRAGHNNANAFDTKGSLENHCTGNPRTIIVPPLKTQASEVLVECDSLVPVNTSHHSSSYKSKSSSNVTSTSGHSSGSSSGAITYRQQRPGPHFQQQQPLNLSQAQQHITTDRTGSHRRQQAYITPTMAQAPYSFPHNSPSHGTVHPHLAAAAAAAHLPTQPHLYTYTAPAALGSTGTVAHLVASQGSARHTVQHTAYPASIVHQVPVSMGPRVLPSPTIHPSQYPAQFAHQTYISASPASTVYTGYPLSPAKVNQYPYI
# Chain of Homeodomain-interacting protein kinase 1 (Homo sapiens) (Q86Z02 whole entry, looked up): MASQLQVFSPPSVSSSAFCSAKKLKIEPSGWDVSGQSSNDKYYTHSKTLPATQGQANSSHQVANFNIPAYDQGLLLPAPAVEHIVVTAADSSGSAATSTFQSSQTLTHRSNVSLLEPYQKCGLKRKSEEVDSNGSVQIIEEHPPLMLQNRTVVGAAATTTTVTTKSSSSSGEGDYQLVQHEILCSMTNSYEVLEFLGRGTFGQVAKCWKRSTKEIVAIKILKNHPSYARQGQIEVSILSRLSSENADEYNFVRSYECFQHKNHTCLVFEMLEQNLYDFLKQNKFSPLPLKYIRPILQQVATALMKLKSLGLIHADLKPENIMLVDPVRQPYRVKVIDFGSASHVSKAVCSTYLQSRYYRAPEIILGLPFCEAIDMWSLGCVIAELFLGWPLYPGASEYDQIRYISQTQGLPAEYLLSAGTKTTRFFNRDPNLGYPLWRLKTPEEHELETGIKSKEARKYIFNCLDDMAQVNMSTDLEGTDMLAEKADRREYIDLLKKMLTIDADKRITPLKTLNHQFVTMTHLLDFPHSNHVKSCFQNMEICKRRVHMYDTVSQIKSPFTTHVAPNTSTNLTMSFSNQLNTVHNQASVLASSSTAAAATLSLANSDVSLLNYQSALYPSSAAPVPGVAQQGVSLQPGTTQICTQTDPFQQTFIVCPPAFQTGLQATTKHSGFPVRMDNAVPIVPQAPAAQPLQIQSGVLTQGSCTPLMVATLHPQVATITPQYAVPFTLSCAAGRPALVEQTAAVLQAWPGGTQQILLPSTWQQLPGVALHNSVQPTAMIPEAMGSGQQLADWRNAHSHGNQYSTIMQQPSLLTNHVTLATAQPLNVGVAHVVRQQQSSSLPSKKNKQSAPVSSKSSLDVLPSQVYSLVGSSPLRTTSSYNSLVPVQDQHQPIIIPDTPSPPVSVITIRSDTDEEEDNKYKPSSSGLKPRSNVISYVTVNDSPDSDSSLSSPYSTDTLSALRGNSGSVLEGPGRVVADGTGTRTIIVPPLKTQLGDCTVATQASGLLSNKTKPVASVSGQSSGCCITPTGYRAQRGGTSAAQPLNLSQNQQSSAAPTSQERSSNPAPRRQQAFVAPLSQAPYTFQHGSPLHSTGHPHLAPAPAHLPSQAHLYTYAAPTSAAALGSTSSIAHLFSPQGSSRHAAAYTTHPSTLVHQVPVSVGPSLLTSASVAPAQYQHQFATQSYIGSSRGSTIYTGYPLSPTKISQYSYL
# Chain of Glycogen synthase kinase-3 alpha (Homo sapiens) (P49840 2-483 limits assumed): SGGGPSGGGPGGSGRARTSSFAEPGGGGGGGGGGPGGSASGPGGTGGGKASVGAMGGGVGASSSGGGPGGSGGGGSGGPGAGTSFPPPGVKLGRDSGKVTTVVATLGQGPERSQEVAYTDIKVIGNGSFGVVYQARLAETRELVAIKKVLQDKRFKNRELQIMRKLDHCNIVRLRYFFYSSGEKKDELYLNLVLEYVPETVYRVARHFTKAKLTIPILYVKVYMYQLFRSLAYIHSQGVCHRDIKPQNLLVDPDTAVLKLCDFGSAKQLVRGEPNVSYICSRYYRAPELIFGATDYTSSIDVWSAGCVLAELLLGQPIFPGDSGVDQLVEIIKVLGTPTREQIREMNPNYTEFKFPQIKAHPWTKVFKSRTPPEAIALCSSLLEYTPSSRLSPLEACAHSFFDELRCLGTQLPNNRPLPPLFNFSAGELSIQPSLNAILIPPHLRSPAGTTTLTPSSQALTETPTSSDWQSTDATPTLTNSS
# Chain of Glycogen synthase kinase-3 beta (Homo sapiens) (P49841 whole entry, looked up): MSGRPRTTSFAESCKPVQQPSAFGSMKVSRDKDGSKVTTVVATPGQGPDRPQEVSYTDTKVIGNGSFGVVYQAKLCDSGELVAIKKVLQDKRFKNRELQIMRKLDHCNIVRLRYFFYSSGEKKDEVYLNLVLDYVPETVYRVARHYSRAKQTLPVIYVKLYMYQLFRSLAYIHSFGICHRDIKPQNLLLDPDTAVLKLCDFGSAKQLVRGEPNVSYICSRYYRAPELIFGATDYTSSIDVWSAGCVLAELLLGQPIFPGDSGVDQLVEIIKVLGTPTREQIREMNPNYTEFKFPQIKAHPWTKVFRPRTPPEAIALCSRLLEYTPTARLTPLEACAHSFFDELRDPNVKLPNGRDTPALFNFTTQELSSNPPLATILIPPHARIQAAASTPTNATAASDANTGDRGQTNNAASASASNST
# Chain of Macrophage colony-stimulating factor 1 receptor (Homo sapiens) (P07333 whole entry): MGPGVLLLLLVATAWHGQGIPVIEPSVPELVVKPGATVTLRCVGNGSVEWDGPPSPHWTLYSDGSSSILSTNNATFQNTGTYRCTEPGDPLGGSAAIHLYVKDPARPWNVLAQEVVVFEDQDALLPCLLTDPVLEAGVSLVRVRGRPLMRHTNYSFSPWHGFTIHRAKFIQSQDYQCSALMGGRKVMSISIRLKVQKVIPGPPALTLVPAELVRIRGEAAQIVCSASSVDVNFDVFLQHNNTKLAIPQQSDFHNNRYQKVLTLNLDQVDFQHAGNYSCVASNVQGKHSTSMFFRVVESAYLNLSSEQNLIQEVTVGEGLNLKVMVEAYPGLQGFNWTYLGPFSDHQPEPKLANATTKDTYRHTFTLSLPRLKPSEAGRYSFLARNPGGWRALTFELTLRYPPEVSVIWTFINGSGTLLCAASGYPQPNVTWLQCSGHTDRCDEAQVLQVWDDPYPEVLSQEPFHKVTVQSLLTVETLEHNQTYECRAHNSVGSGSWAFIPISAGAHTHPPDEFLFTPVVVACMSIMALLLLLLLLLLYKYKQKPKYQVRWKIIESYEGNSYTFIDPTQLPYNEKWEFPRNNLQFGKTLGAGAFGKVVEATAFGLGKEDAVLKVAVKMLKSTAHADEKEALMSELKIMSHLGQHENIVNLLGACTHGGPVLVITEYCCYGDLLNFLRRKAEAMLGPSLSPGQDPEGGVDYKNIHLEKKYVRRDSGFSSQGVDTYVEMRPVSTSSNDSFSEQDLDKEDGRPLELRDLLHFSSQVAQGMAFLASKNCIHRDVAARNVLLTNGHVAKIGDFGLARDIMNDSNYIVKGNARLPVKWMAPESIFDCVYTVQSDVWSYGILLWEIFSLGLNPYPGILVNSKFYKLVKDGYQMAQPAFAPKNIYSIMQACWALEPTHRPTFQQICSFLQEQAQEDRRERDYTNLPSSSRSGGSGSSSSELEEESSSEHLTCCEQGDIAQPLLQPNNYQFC
structure (smiles),measurement,setting,value
O=C1NC(=O)c2c1c1c3ccccc3n3c1c1c2c2ccccc2n1C1CCC3O1,residual activity,[1],2%
same,residual activity,[2],30%
same,residual activity,[3],26%
same,residual activity,[4],81%
same,residual activity,[5],75%
same,residual activity,[6],20%
same,residual activity,[7],10%
same,residual activity,[8],15%
same,residual activity,[9],3%
same,residual activity,[10],40%
same,residual activity,[11],23%
same,residual activity,[12],42%
CC(C)(C)n1nc(Cc2cccc3ccccc23)c2c(N)ncnc21,residual activity,[13],108%
COc1cc2nccc(Oc3ccc(NC(=O)Nc4cc(C)on4)c(Cl)c3)c2cc1OC,residual activity,[13],105%
O=C1NC(=O)C(c2cn(CCCO)c3ncccc23)=C1c1cnccn1,residual activity,[13],100%
COc1cc2ncnc(Nc3cccc(Cl)c3)c2cc1OC,residual activity,[13],108%
O=C1NC(=O)C(c2cn(CCCn3ccnc3)c3ccccc23)=C1Nc1ccccc1,residual activity,[13],78%
Cn1c2ccccc2c2c3c(c4c5ccccc5n(CCC#N)c4c21)CNC3=O,residual activity,[13],69%
CCn1cnc2c(Nc3cccc(Cl)c3)nc(N[C@@H]3CCCC[C@@H]3N)nc21,residual activity,[1],2%
same,residual activity,[2],54%
same,residual activity,[3],11%
same,residual activity,[4],8%
same,residual activity,[5],0%
same,residual activity,[6],43%
same,residual activity,[7],7%
same,residual activity,[13],96%
same,residual activity,[14],66%
same,residual activity,[15],91%
same,residual activity,[16],68%
same,residual activity,[17],74%
same,residual activity,[18],24%
same,residual activity,[8],123%
same,residual activity,[9],119%
same,residual activity,[10],132%
same,residual activity,[11],136%
same,residual activity,[19],81%
same,residual activity,[12],85%
CC(C)(C)c1cc(C=C(C#N)C#N)cc(Br)c1O,residual activity,[1],83%
same,residual activity,[2],97%
same,residual activity,[3],76%
same,residual activity,[5],15%
same,residual activity,[6],113%
same,residual activity,[13],120%
same,residual activity,[14],100%
same,residual activity,[15],106%
same,residual activity,[16],104%
same,residual activity,[17],113%
same,residual activity,[18],102%
same,residual activity,[8],117%
same,residual activity,[9],74%
same,residual activity,[10],106%
same,residual activity,[11],96%
same,residual activity,[20],107%
same,residual activity,[19],104%
same,residual activity,[12],101%
CCc1nc(-c2ccc(OC)cc2)[nH]c1-c1ccncc1,residual activity,[1],77%
same,residual activity,[2],78%
same,residual activity,[3],71%
same,residual activity,[4],75%
same,residual activity,[5],72%
same,residual activity,[8],106%
same,residual activity,[10],114%
same,residual activity,[11],115%
Nc1nc(Nc2ccc(S(N)(=O)=O)cc2)nn1C(=S)Nc1c(F)cccc1F,residual activity,[13],77%
COc1cc(OC)c(/C=C2\C(=O)Nc3ccccc32)c(OC)c1,residual activity,[1],74%
same,residual activity,[2],87%
same,residual activity,[3],69%
same,residual activity,[4],70%
same,residual activity,[5],68%
same,residual activity,[6],95%
same,residual activity,[7],86%
same,residual activity,[13],101%
same,residual activity,[14],99%
same,residual activity,[15],89%
same,residual activity,[16],91%
same,residual activity,[17],95%
same,residual activity,[18],84%
same,residual activity,[8],105%
same,residual activity,[9],95%
same,residual activity,[10],132%
same,residual activity,[11],106%
same,residual activity,[20],102%
same,residual activity,[19],98%
same,residual activity,[12],104%
COc1ccc2c(c1)/C(=C/c1cnc[nH]1)C(=O)N2,residual activity,[2],41%
same,residual activity,[3],14%
same,residual activity,[4],67%
same,residual activity,[5],25%
same,residual activity,[6],23%
same,residual activity,[7],3%
same,residual activity,[16],76%
same,residual activity,[18],42%
same,residual activity,[10],42%
same,residual activity,[11],4%
same,residual activity,[19],52%
Nc1nc(Nc2ccc(S(N)(=O)=O)cc2)nn1C(=O)c1c(F)cccc1F,residual activity,[13],78%
C[S+]([O-])c1ccc(-c2nc(-c3ccc(F)cc3)c(-c3ccncc3)[nH]2)cc1 (stereo unspecified),residual activity,[1],42%
same,residual activity,[2],109%
same,residual activity,[3],52%
same,residual activity,[4],76%
same,residual activity,[5],35%
same,residual activity,[6],104%
same,residual activity,[7],100%
same,residual activity,[13],109%
same,residual activity,[14],104%
same,residual activity,[15],107%
same,residual activity,[16],102%
same,residual activity,[17],109%
same,residual activity,[18],108%
same,residual activity,[8],86%
same,residual activity,[9],49%
same,residual activity,[11],34%
same,residual activity,[20],102%
same,residual activity,[19],97%
same,residual activity,[12],110%
CCCCc1c(-c2ccc(OC)cc2)[nH]c2nccnc12,residual activity,[13],88%
CC(=O)c1ccc(N2CCOCC2)cc1O,residual activity,[13],105%
same,residual activity,[15],95%
COc1ccc(C(=O)Nc2sc3c(c2C(N)=O)CCCC3)cc1OC,residual activity,[13],91%
same,residual activity,[15],90%
CC(C)n1cnc2c(NCc3ccccc3)nc(NCCCO)nc21,residual activity,[13],101%
same,residual activity,[15],96%
CC(=O)O/N=C1\C(=C2\C(=O)Nc3cc(Br)ccc32)Nc2ccccc21,residual activity,[13],98%
same,residual activity,[15],86%
COc1cc2ncnc(Nc3ccc(NC(=O)c4ccccc4)cc3)c2cc1OC,residual activity,[13],105%
same,residual activity,[15],111%
O=C1NC(=O)/C(=C\c2ccc3nccnc3c2)S1,residual activity,[13],103%
same,residual activity,[15],90%
Cn1nc2c3c(cccc31)C(=O)c1ccccc1-2,residual activity,[13],102%
same,residual activity,[15],93%
CCOc1cc2ncnc(Nc3cccc(Br)c3)c2cc1OCC,residual activity,[13],97%
same,residual activity,[15],100%
O=C1NC(=O)/C(=C/c2ccc3c(c2)OC(F)(F)O3)S1,residual activity,[13],92%
same,residual activity,[15],93%
CC(C)c1nn(-c2c(Cl)cccc2Cl)c2nc(Cc3ccc(OCCO)cc3)[nH]c(=O)c12,residual activity,[13],101%
same,residual activity,[15],96%
NC(=O)c1ccc2[nH]c(-c3ccc(Oc4ccc(Cl)cc4)cc3)nc2c1,residual activity,[13],93%
same,residual activity,[15],93%
CNc1cc2c(Nc3cccc(Br)c3)ncnc2cn1,residual activity,[13],109%
same,residual activity,[15],95%
O=C(Nc1cccc(Nc2nccc(Nc3cccc(C(F)(F)F)c3)n2)c1)C1CC1,residual activity,[13],94%
same,residual activity,[15],99%
Cn1sc(=O)n(Cc2ccccc2)c1=O,residual activity,[13],88%
same,residual activity,[15],88%
COc1ccc(OC)c2c(=S)c3ccccc3[nH]c12,residual activity,[13],94%
same,residual activity,[15],98%
NCCNc1ncc(C(N)=O)c(Nc2cccc(C(F)(F)F)c2)n1,residual activity,[13],105%
same,residual activity,[15],100%
O=C(O)c1ccc2c3c1cccc3c(=O)n1c3ccccc3nc21,residual activity,[13],95%
same,residual activity,[15],100%
CCCC(=O)Oc1ccc2[nH]c(C(=O)c3cc4ccccc4[nH]3)cc2c1,residual activity,[13],104%
same,residual activity,[15],93%
Cc1nc2cc3nc(-c4cccs4)cnc3cc2n1C,residual activity,[13],113%
same,residual activity,[15],103%
Cc1nc(-c2ccccc2)c(-c2ccncc2)o1,residual activity,[13],104%
same,residual activity,[15],103%
O=C1NC(=O)c2c1c1c3ccccc3[nH]c1n1cncc21,residual activity,[13],83%
same,residual activity,[15],82%
O=[N+]([O-])c1ccc(-c2nc(-c3ccc(F)cc3)c(-c3ccncc3)[nH]2)cc1,residual activity,[13],101%
same,residual activity,[15],102%
COc1ccc(CNc2nc(N(CCO)CCO)nc3c2ncn3C(C)C)cc1,residual activity,[13],89%
same,residual activity,[15],95%
O=C1Nc2cc(Br)ccc2/C1=C1/Nc2ccccc2/C1=N\O,residual activity,[13],89%
same,residual activity,[15],89%
COc1ccc(S(=O)(=O)N(CCO)c2ccccc2CN(C)C/C=C/c2ccc(Cl)cc2)cc1,residual activity,[13],97%
same,residual activity,[15],91%
N#C/C(=C(\N)Sc1ccc(N)cc1)c1ccccc1C(F)(F)F,residual activity,[13],97%
same,residual activity,[15],86%
Nc1ncnc2c1c(-c1ccc(Oc3ccccc3)cc1)cn2C1CCCC1,residual activity,[13],103%
same,residual activity,[15],92%
Oc1ccc(Nc2nc(-c3ccc(Cl)cc3)cs2)cc1,residual activity,[13],102%
same,residual activity,[15],103%
c1ccc(-c2n[nH]c3c2oc2ccccc23)cc1,residual activity,[13],91%
same,residual activity,[15],99%
Nc1ncnc2[nH]nc(Nc3ccc(F)cc3)c12,residual activity,[13],103%
same,residual activity,[15],97%

# — ChEMBL document CHEMBL2218924, “A broad activity screen in support of a chemogenomic map for kinase signalling research and drug discovery” (Biochem J, 2013)
